Sampled rows, rich in hits. Any-hit rate of the full collection: about 7.3%.
Luciferase inh: Firefly luciferase inhibition profiling of diverse chemical library using quantitative high-throughput screening; Luciferin 4-monooxygenase (Photinus pyralis), P08659; purified P. pyralis luciferase, luminescence, biochemical; Potency, µM (series often up to 115 µM), hits mostly inhibitors; 76,000 compounds, 2.5% hits; AID 1347043, 2019; further: potency means the concentration at half of the fitted maximal effect; nearly all actives have a fitted effect of over 65% in size
Target sequence (P08659 whole entry, looked up): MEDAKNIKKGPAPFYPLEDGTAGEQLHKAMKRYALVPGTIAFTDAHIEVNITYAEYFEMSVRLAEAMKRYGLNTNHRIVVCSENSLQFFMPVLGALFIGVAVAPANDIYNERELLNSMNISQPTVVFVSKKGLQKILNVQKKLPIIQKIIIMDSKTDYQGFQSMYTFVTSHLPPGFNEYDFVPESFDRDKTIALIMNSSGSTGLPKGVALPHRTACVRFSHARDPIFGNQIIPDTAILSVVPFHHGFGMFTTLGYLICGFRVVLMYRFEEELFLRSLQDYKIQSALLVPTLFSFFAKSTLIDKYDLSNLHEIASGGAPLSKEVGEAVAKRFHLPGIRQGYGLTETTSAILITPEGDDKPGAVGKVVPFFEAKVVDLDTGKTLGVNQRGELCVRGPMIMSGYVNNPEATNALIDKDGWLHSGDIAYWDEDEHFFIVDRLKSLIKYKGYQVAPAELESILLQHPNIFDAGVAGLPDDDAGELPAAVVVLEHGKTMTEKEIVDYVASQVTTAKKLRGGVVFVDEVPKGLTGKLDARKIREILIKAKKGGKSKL
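Luminescence read by CCD imager after adding enzyme (10nM final) to wells holding compound, titrated in qHTS. Substrates 10uM each D-luciferin and ATP; buffer 50mM Tris acetate pH 7.5, 10mM Mg acetate, Tween-20, BSA.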
HEK293 tox: Cytotoxic Profiling in HEK 293 Cell Line of Diverse Libraries Using Quantitative High-Throughput Screening | HEK 293 viability, ATP luminescence (CellTiter-Glo), 48-72 h | 94,000 compounds, 6.6% hits | AID 1345083, 2018 | Potency, µM (top dose mostly 115 µM), without a hit: at the top dose activity change, negative = cytotoxicity, most hits filed as inhibitors; further: potency means the concentration at half of the fitted maximal effect; nearly all actives have a fitted effect of over 60% in size
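HEK 293 seeded at 250 cells/well receive compound via pintool. After 48 or 72 hr at 37 degree Celsius, 5% CO2 and 95% humidity, CellTiter-Glo is dispensed and luminescence read following 10 min at room temperature.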
SNCA expr inh: Primary qHTS assay for inhibitors of alpha-synuclein gene (SNCA) expression | HEK-293 SNCA-luciferase knock-in, luminescence, 24 h | Potency, µM (titrated, usually from 57.2 µM), for inactives: at the highest dose activity change, negative = inhibition, usual class: inhibitors | 140,000 compounds, 0.17% hits | AID 1671194, 2021;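 further: potency means the concentration at half of the fitted maximal effect; plate controls were DMSO cells for no effect and cell-free wells for full effect; nearly all actives have a fitted effect of over 45% in size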
NIH3T3 tox: Cytotoxic Profiling in NIH 3T3 Cell Line of Diverse Libraries Using Quantitative High-Throughput Screening | NIH 3T3 viability, CellTiter-Glo ATP luminescence, 48-72 h | Potency, µM (doses to about 96.7 µM), without a hit: at the highest dose activity change, negative = cytotoxicity, usual class: inhibitors | 94,000 compounds, 4.3% hits | AID 1345082, 2018; further: potency means the concentration at half of the fitted maximal effect; nearly all actives have a fitted effect of over 55% in size
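ATP-dependent luminescence (CellTiter-Glo) served as the viability signal for NIH 3T3 cells treated with compound for 48 or 72 hr at 37 °C.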
IP6K1 inh: Primary qHTS assay for small molecule inhibitors of Inositol hexaphosphate kinase 1 (IP6K1). Inositol hexakisphosphate kinase 1 (Homo sapiens), Q92551. IP6K1 kinase, ADP-Glo luminescence, 2 h; hits give low values. activity change, % (series mostly up to about 58 µM). 140,000 compounds, 0.81% hits. AID 1645851, 2021; in the data active means activity change below about -25%
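ADP-Glo luminescence measures ADP made by human IP6K1 during a 2 h RT reaction with ATP/IP6 (mix at 1.3 mM/130 uM); top library doses 57.5 and 19.1 uM final.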
HEK293 viab: GF-AFC viability counterscreen for inhibitors of alpha-synuclein gene (SNCA) expression. 150,000 compounds, 0.12% hits. HEK-293-SNCA-luc viability, GF-AFC fluorescence, 24 h. Potency, µM (top dose mostly 57.1 µM), without a hit: top-dose activity change, negative = cytotoxicity, hits mostly cytotoxic;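 further: potency means the concentration at half of the fitted maximal effect; 0% = DMSO-treated cells and -100% = medium-only wells without cells; nearly all actives have a fitted effect of over 30% in size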
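HEK-293-SNCA-luc cells (1500/well) plated 24 h, then exposed 24 h to a dilution series; GF-AFC added 30 min at 37C, fluorescence 405/540 nm; normalised to medium-only and DMSO wells, Hill fit.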
* hit, by the source's call; i = inactive; ? = inconclusive; . = no result given; [ ] = dose if it differs, or a comment. Unless noted, the call rests on the fitted dose curve; in most records, active means well fitted curve in the direction sought with a large enough effect; inconclusive means small, poorly fitted or top-dose-only effect, or another doubt; inactive means no such curve, though single readings can be large; an effect the other way counts as inactive or inconclusive. Unless noted, on the % scale 0 is the no-effect control and ±100 the full control effect.

SMILES | Luciferase inh | HEK293 tox | SNCA expr inh | NIH3T3 tox | IP6K1 inh | HEK293 viab
CCOc1ccccc1NC(=O)N1CCC(c2nc(-c3cccn3C)no2)CC1 | . | ? | -25% | ? | 5 | -9%
O=c1cc(-c2ccccn2)oc2c(Nc3ccccc3)nccc12 | i | ? | -9%[87.6 µM] | ? | -11 | ?
COc1ccccc1-c1ccc(CN2CCC(NC(=O)Cc3ccccc3)C2)cc1 (centres undefined) | . | 40µM* | . | 35µM* | 29 | .
O=C(NCc1ccnc2[nH]ccc12)c1ccc2ccccc2n1 | ? | 89µM* | 21%[87.6 µM] | ? | -3 | -17%[87.6 µM]
Cc1noc(C)c1Cn1cc2c3c(cccc31)[C@H](CC(C)C)N[C@H](C(=O)NC1CCC1)C2 | i | 40µM* | -14%[87.6 µM] | ? | 16 | -27%[87.6 µM]
Cc1nn(-c2ccc(F)cc2)c(Oc2ccc(F)cc2F)c1CCC(=O)NCC1CC1 | i | ? | ? | ? | 3 | -17%
CCOC(=O)CN1C(=O)CN(C(=O)c2cc3ccccc3s2)CCC(OC)c2ccccc21 (centres undefined) | . | ? | . | -25% | 6 | .
O=c1[nH]c(C2CCN([S+](=O)([O-])c3cccc(C(F)(F)F)c3)CC2)nn1-c1ccc(Cl)cc1 | i | 1% | -19% | -13% | 9 | 0%
Cn1ccnc1CN1C(=O)CO[C@H](c2ccc(NC(=O)CCc3ccccc3)cc2)[C@H]1CO | i | -31% | 66% | -23% | 5 | 1%
COC(=O)CNC(=O)C1CCc2nnc(C3CCN(C(=O)c4ccccc4)CC3)n21 (centres undefined) | . | i | -4% | i | 0 | 0%
CC(C)(C)CC(=O)N1CCN2C(=O)c3cc(-c4ccccc4)ccc3NC(=O)[C@H]2C1 | i | 100µM* | -25%[87.6 µM] | ? | 2 | -4%[87.6 µM]
Cc1cc(C)c(C)c(S(=O)(=O)N2CCn3c(nn(CC4CC4)c3=O)C2)c1C | i | ? | -7% | ? | -5 | -8%
COc1ccc(NC(=O)c2ccc(-c3ncc4cnc(C5=CCOCC5)cn34)cc2)cn1 | i | ? | 5%[87.6 µM] | 32µM* | -18 | -13%[87.6 µM]
CCN1c2cc(C(=O)Nc3cccc(SC)c3)ccc2C(=O)N2CCCCCC21 (centres undefined) | i | 22µM* | ? | 22µM* | -1 | 1%[12.5 µM]
CC(C)c1cccc(NC(=O)CN2C(=O)C(c3ccccc3)=NC23CCCC3)c1 | i | 35µM* | ? | ? | 3 | 2%[12.5 µM]
CCc1nc2c(c(-c3ccc(OC)cc3)n1)CCN(C(=O)c1ccccc1OC)CC2 | . | -5% | -13% | ? | 2 | -22%
Cc1nc(CN2C(=O)OC3(CCN(Cc4ccc(C(C)C)cc4)CC3)C2(C)c2ccccc2)cs1 (centres undefined) | i | ? | ? | 45µM* | -22 | -20%
O=C(c1ccc(OC2CCN(Cc3c[nH]c4ccccc34)CC2)cc1)N1CCCCC1 | i | 22µM* | 89% | ? | -11 | -21%
O=C(N[C@H]1CC[C@H](Nc2nccc(-c3cccnc3)n2)C1)c1ccc(O)cc1 | i | ? | 7% | ? | -18 | -2%
CCc1ccc(N2CC(c3noc(-c4ccc(N(C)C)cc4)n3)CC2=O)cc1 (centres undefined) | i | -5% | -15% | -16% | 33 | 0%
CN1CCOc2c(C(=O)NCCc3cnc[nH]3)cc(-c3ccccc3)cc21 | i | ? | ? | 79µM* | -17 | -13%[87.6 µM]
Cc1nn2c(c1-c1ccccc1C(C)C)N(Cc1ccc(C(=O)O)cc1)CCC2 | i | ? | -11%[87.6 µM] | 7.1µM* | 26 | 1%[87.6 µM]
COc1ccc(-c2cc(N3CCCC(NC(=O)c4cccc(N(C)C)c4)C3)n[nH]2)cc1 (centres undefined) | 16µM* | ? | 26% | ? | 0 | -18%
